{"source": "PubChem BioAssay AID1240", "about": "(Sanford-Burnham Center for Chemical Genomics, 2008)", "note": "The campaign covered roughly 50,000 compounds. About 800 (1.6%) showed an effect of 50% or more. The entries come from a sample that favours strong results as a whole.", "data": [{"target": "Bcl-2-like protein 10 (Homo sapiens) (UniProt Q9HD36)", "sequence (Q9HD36 whole entry, looked up)": "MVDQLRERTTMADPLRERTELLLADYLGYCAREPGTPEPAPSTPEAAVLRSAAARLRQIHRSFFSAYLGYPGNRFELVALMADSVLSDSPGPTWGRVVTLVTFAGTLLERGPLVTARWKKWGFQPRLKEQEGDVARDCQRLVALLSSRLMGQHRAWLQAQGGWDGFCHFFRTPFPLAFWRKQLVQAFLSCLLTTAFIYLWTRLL", "test": "TR3 peptide-Bcl-B binding displacers, biochemical primary FP assay, phenotype converters (AID 1240);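 note: 0% = Bcl-B with tracer peptide and DMSO and 100% = tracer peptide lacking Bcl-B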", "details": "GST-Bcl-B / FITC-TR3 peptide fluorescence polarization; stronger effect = higher value; compound at 3.75 mg/L", "units": {"displacement": "%"}, "values": [{"smiles": "Cc1ccccc1/[N+]([O-])=C/c1cccs1", "displacement": 0.1}, {"smiles": "COc1ccccc1OCC(=O)Nc1ccc2c(c1)OCCO2", "displacement": 2.2}, {"smiles": "Cc1ccc(-c2nc(N/N=C/c3cccc(F)c3)c3ccccc3n2)cc1", "displacement": 5}, {"smiles": "COc1ccc(N2C(=O)/C(=C/c3cn(Cc4ccccc4)c4ccccc34)C(=O)NC2=S)cc1", "displacement": 25}, {"smiles": "Cc1ccsc1/C=C(/C#N)c1nc(-c2ccc(-c3ccccc3)cc2)cs1", "displacement": 3.1}, {"smiles": "Cc1ccc(-c2csc(/C(C#N)=C/c3ccsc3)n2)cc1", "displacement": -5.9}, {"smiles": "O=C/C(=C\\Nc1ccc(S(=O)(=O)CCO)cc1)c1nc2cc(Cl)ccc2o1", "displacement": 88.3}, {"smiles": "O=C(CCN1C(=O)c2ccccc2C1=O)NCC1CCCO1", "note": "(stereo not drawn)", "displacement": 9.6}, {"smiles": "C=CCc1ccccc1OCCn1cc(/C=C2/SC(=S)N(CC)C2=O)c2ccccc21", "displacement": 11.6}, {"smiles": "COc1ccc(-c2cc(C(=O)Nc3ccccc3OC)c3ccccc3n2)cc1", "displacement": 14.2}, {"smiles": "CN(C)Cc1c(O)ccc2cc(-c3nc4ccccc4s3)c(=O)oc12", "displacement": 110}, {"smiles": "COc1ccc(-n2c(O)c(C=Nc3ccc(Cl)cc3)c(=O)[nH]c2=O)cc1", "displacement": 14.3}, {"smiles": "O=C(Nc1ccc2c(c1)OCCO2)c1ccc(Br)cc1", "displacement": -0.2}, {"smiles": "CCOC(=O)/C(C#N)=C\\c1ccc(F)cc1", "displacement": 2.3}, {"smiles": "Cc1ccc(/C=C2\\SC(=Nc3ccc(F)cc3)NC2=O)o1", "displacement": 101}, {"smiles": "CC(=O)NC1=NC(=O)/C(=C\\c2cn(C)c3ccccc23)S1", "displacement": 123}, {"smiles": "CCc1cc(C)cc(OCCOc2ccccc2/C=C2/SC(=S)N(C)C2=O)c1", "displacement": 2.3}, {"smiles": "Cc1ccccc1OCC(=O)N1CCCc2ccccc21", "displacement": -4.9}, {"smiles": "CN1C(=O)C(=Cc2cn(CC(=O)Nc3ccccc3)c3ccccc23)C(=O)N(C)C1=O", "displacement": -6.8}, {"smiles": "O=C1N/C(=N\\N=C\\c2ccccc2O)SC1Cc1ccc(Cl)cc1", "note": "(stereo not drawn)", "displacement": 8.7}, {"smiles": "O=C1c2cccc3cccc(c23)C(=O)N1Nc1ccc([N+](=O)[O-])cc1", "displacement": 3.8}, {"smiles": "COc1ccc(NC(=O)c2cnccn2)cc1", "displacement": 105}, {"smiles": "COc1ccc(-n2nc3cc(C)c(NC(=O)c4cccnc4)cc3n2)cc1", "displacement": 5.1}, {"smiles": "Cc1cc(Cl)ccc1OCC(O)CN1C(C)CCCC1C", "note": "(stereo not drawn)", "displacement": 0.8}, {"smiles": "COC(=O)c1ccc(-c2ccc(/C=C3/SC(=S)N(c4ccccc4)C3=O)o2)cc1", "displacement": 12.6}, {"smiles": "O=C(Nc1ccc(NC(=O)c2ccc([N+](=O)[O-])cc2Cl)cc1Cl)c1ccco1", "displacement": -2}, {"smiles": "CCOC(=O)c1c(-c2ccccc2)oc2ccc(OC(=O)c3ccc(OC)c(OC)c3)cc12", "displacement": 8.8}, {"smiles": "CCC(=O)Nc1nc(C23CC4CC(CC(C4)C2)C3)c(C)s1", "displacement": -2.7}, {"smiles": "COc1ccc(N2C(=O)NC(=O)/C(=C/c3cccc(OCc4ccccc4F)c3)C2=O)cc1", "displacement": 0.1}, {"smiles": "COc1ccc(NC(=O)CCN2C(=O)/C(=C\\c3cccc(OC)c3)SC2=S)cc1", "displacement": -5.5}, {"smiles": "O=C1CC(c2ccccc2)CC2=C1C(c1ccc(F)cc1)Nc1ccccc1N2", "note": "(stereo not drawn)", "displacement": 2.3}, {"smiles": "N#CC(C#N)=Cc1ccc(-c2ccc(S(N)(=O)=O)cc2)o1", "displacement": -0.4}, {"smiles": "O=c1oc2cc([N+](=O)[O-])ccc2nc1/C=C(\\O)c1ccc(Br)cc1", "displacement": 18.6}, {"smiles": "Cc1ccc(SCCNC(=O)CN(c2ccc(C)cc2)S(C)(=O)=O)cc1", "displacement": -13.4}, {"smiles": "O=C1OC(c2ccccc2F)=N/C1=C\\c1ccc2c(c1)OCO2", "displacement": 80}, {"smiles": "COc1ccc(-c2ccc(/C=C3/C(=O)NC(=O)N(c4ccc(C)cc4)C3=O)o2)c([N+](=O)[O-])c1", "displacement": 83.5}, {"smiles": "O=C(Nc1cccc(C(F)(F)F)c1)c1cccc(N2C(=O)c3ccccc3C2=O)c1", "displacement": -5.6}, {"smiles": "COc1ccccc1/C=c1\\sc2nc(-c3ccc(C)cc3)nn2c1=O", "displacement": 61.7}, {"smiles": "CN1CCO/C1=C(C#N)\\C=C1\\Nc2ccccc2C1=O", "displacement": -77.4}, {"smiles": "CCOC(=O)C(C(=O)OCC)C(C(=O)OCC)(C(=O)OCC)C(C(=O)OCC)C(=O)OCC", "displacement": 2.1}, {"smiles": "NS(=O)(=O)c1ccc(NC(=O)COc2ccc3ccccc3c2)cc1", "displacement": 3}, {"smiles": "Cc1ccc(N2C(=O)NC(=O)/C(=C/c3ccc(-c4ccc(F)cc4)o3)C2=O)cc1", "displacement": 40.5}, {"smiles": "O=C1NC(=O)N(c2ccccc2F)C(=O)/C1=C/c1ccc(I)o1", "displacement": 34.5}, {"smiles": "COc1ccc(C2=NC(=Cc3cccc4ccccc34)C(=O)O2)cc1", "displacement": 108}, {"smiles": "CCOc1ccc(/C=C(/C#N)c2nc(-c3ccc(Br)cc3)cs2)c(OCC)c1", "displacement": 38.9}, {"smiles": "COc1ccccc1-c1coc2cc(OC(=O)c3ccc(Cl)cc3)ccc2c1=O", "displacement": -2}, {"smiles": "O=C(CCCN1C(=O)/C(=C\\c2cccs2)SC1=S)Nc1nccs1", "displacement": 114}, {"smiles": "COc1ccc(-n2nnnc2C(=Cc2ccc(N(C)C)cc2)c2nnnn2-c2ccc(OC)cc2)cc1", "displacement": 157}, {"smiles": "COc1ccc(C=C2NC(=S)N(c3ccccc3)C2=O)c(OC)c1", "displacement": 3.7}, {"smiles": "O=C(c1cccc(F)c1)N1CCN(c2ccc(F)cc2)CC1", "displacement": -11.6}, {"smiles": "CCOc1ccccc1C=Nc1ccccc1C(=O)Nc1ccccc1", "displacement": -7.9}, {"smiles": "O=c1oc2c(CN3CCOCC3)c(O)ccc2cc1-c1nc2ccccc2[nH]1", "displacement": 139}, {"smiles": "CNC(=O)c1cc2cc(OC)ccc2n1CCN(C)C", "displacement": -11.4}, {"smiles": "CCOC(=O)c1c(NC=O)sc2c1CCC2", "displacement": -2.1}, {"smiles": "Cc1cccc(N2CCN(C(=O)Nc3ccc(Cl)c(Cl)c3)CC2)c1C", "displacement": -0.9}, {"smiles": "O=[N+]([O-])c1cccc(Cl)c1N1CCOCC1", "displacement": 3.9}, {"smiles": "COc1ccc(C2/C(=C(\\O)c3ccc(C)cc3)C(=O)C(=O)N2c2nncs2)cc1", "note": "(stereo not drawn)", "displacement": 13.6}, {"smiles": "COc1ccc(-c2cc(C(=O)OC(C)C)c3cc(Br)ccc3n2)cc1", "displacement": -3.9}, {"smiles": "O=C1/C(=C/C2CC=CCC2)SC(=S)N1C1CCS(=O)(=O)C1", "note": "(stereo not drawn)", "displacement": 9.6}, {"smiles": "Nc1nc2nc(C(F)(F)C(F)(F)C(F)(F)C(F)(F)F)cc(=O)n2[nH]1", "displacement": -1.7}, {"smiles": "COc1ccc(OC)c(N(CC(=O)N/N=C/c2ccc(OC3CSC3)cc2)S(=O)(=O)c2ccccc2)c1", "displacement": 7.5}, {"smiles": "O=C1CS/C(=N/N=C/c2c3ccccc3cc3ccccc23)N1", "displacement": -1.8}, {"smiles": "Cn1c(=O)cc(-c2ccccc2)c2ccccc21", "displacement": 7.4}, {"smiles": "COc1cc(C=C2C(=O)NC(=O)NC2=O)ccc1OCCO", "displacement": -2.4}, {"smiles": "C/C(=N\\N1CCN(c2ccccc2)CC1)c1ccc(F)cc1", "displacement": -8.7}, {"smiles": "Cc1ccc2nc(/C(C#N)=C\\c3cc(Br)ccc3OC(C)C)[nH]c2c1", "displacement": 13.1}, {"smiles": "CCOC(=O)C1=C(C)N=c2s/c(=C\\c3ccc(Cl)cc3)c(=O)n2C1c1ccc2c(c1)OCO2", "note": "(stereo not drawn)", "displacement": 121}, {"smiles": "Cc1cc(C)cc(N2C(=O)NC(=O)/C(=C\\c3ccc([N+](=O)[O-])o3)C2=O)c1", "displacement": -3.8}, {"smiles": "CC(=O)NC1=NC(=O)/C(=C\\c2ccc(N(C)C)cc2)S1", "displacement": -23.2}, {"smiles": "CCCCN(CC)c1cnn(-c2ccccc2)c(=O)c1N", "displacement": 10.6}, {"smiles": "Cc1ccc(-c2ccccc2)n1-c1ccccc1C(=O)O", "displacement": 86.8}, {"smiles": "S=C1NCCOCCOCCOCCNC(=S)N2CCOCCOCCN1CCOCC2", "displacement": 14.7}, {"smiles": "CCOC(=O)C1=C(C)NC(C)=C(C(=O)OCC)C1c1ccc(F)cc1", "displacement": 0}, {"smiles": "CCOc1ccc(/C=C2/C(=O)NC(=O)N(c3ccc(C)cc3)C2=O)cc1", "displacement": -9.7}, {"smiles": "O=C(Nc1ncc(Cc2ccc(F)cc2)s1)C1CCCO1", "note": "(stereo not drawn)", "displacement": 15.4}, {"smiles": "O=C(NC(=S)NC1CCSC1=O)c1ccco1", "note": "(stereo not drawn)", "displacement": 1}, {"smiles": "Cc1ccc(S(=O)(=O)Oc2ccc(/C=C3\\SC(N)=NC3=O)cc2Br)cc1", "displacement": 1.8}, {"smiles": "Cc1ccc(NC(=O)CN(c2ccc(C(C)C)cc2)S(=O)(=O)c2ccccc2)c(C)c1", "displacement": 5.6}, {"smiles": "Cc1cc(NC(=O)c2ccc(Cl)cc2Cl)ccc1NC(=O)c1ccccc1", "displacement": -2.3}, {"smiles": "Cc1[nH]c2ccccc2c1/C=N/NC(=O)c1cccc([N+](=O)[O-])c1", "displacement": 0.7}, {"smiles": "O=C(COc1ccc([N+](=O)[O-])cc1)Nc1cc(-c2nc3ccccc3s2)ccc1Cl", "displacement": 9}, {"smiles": "Cc1cc([N+](=O)[O-])ccc1-c1ccc(C(=O)Nc2ccc(Cl)cn2)o1", "displacement": 50.1}, {"smiles": "c1ccc2nc3c(cc(N4CCOCC4)c4ccccc43)nc2c1", "displacement": 147}, {"smiles": "COc1cc2c(C)nc3c(cnn3-c3ccccc3)c2cc1OC", "displacement": -5.8}, {"smiles": "COC(=O)c1ccc(C(=O)OC)c(NC(=O)COc2ccccc2Cl)c1", "displacement": 73.8}, {"smiles": "Cc1cccn2c(=O)c(C=O)c(N3CCCCC3)nc12", "displacement": 3.9}, {"smiles": "COc1ccc(/C(C)=N/NC(=O)CN(c2ccc(C)cc2)S(=O)(=O)c2ccccc2)cc1OC", "displacement": 3.8}, {"smiles": "O=C1S/C(=C/c2ccc(-c3ccc([N+](=O)[O-])cc3Cl)o2)C(=O)N1c1ccccc1", "displacement": 47.4}, {"smiles": "CC(=O)Oc1ccc2c(C)c(C)c(=O)oc2c1", "displacement": 6.4}, {"smiles": "O=C(COc1ccc(Br)cc1)Nc1ccc2nn(-c3ccc(F)cc3)nc2c1", "displacement": 50.3}, {"smiles": "CN(c1ccccc1)c1ccc(C=C2C(=O)NC(=O)NC2=O)cc1", "displacement": 19.6}, {"smiles": "O=C(C1=C(O)C(=O)N(c2nncs2)C1c1ccc(F)cc1)c1cccs1", "note": "(stereo not drawn)", "displacement": 109}, {"smiles": "COc1ccc(Cl)cc1C(=O)Nc1cccc2nsnc12", "displacement": 12.8}, {"smiles": "O=C(COc1ccc(Cl)cc1)Nc1ccc2oc(-c3ccccc3)nc2c1", "displacement": -6.4}, {"smiles": "Cc1ccc(N2C(=O)NC(=O)/C(=C/c3ccc(C)c([N+](=O)[O-])c3)C2=O)cc1", "displacement": -16.7}, {"smiles": "CCC1S/C(=N/N=C/c2ccc3c(c2)OCO3)NC1=O", "note": "(stereo not drawn)", "displacement": -13.8}, {"smiles": "COc1cc(/C=C2/C(=O)NC(=O)N(c3ccccc3)C2=O)ccc1OCC(=O)O", "displacement": 6.2}, {"smiles": "O=c1[nH]c(/C=C/c2ccc(OCc3ccccc3)cc2)c([N+](=O)[O-])c(=O)[nH]1", "displacement": 114}, {"smiles": "COc1ccc(-c2cc(-c3ccc(Cl)cc3)c(C#N)c(N)n2)cc1", "displacement": 6.4}, {"smiles": "CCOC(=O)C1=C(O)/C(=C/c2cccnc2)SC1=Nc1ccc([N+](=O)[O-])cc1", "displacement": 55.2}, {"smiles": "CC1=NNC(=O)C1CC(=O)N/N=C/c1ccc(O)cc1", "note": "(stereo not drawn)", "displacement": -5.3}, {"smiles": "CC1CC(C)CN(S(=O)(=O)c2ccc(F)cc2)C1", "note": "(stereo not drawn)", "displacement": -9}, {"smiles": "CC(C(=O)O)N1C(=O)/C(=C/c2ccc3c(c2)OCO3)SC1=S", "note": "(stereo not drawn)", "displacement": 9.1}, {"smiles": "Cc1cc(/C=C2\\C(=O)NC(=S)N(c3ccc(Cl)cc3)C2=O)c(C)n1C", "displacement": 29.5}, {"smiles": "CN(C)/C=C1\\N=C(c2ccccc2Br)OC1=O", "displacement": -1.7}, {"smiles": "Cc1cc(-c2ccc(C=C3C(=O)NC(=S)NC3=O)o2)c([N+](=O)[O-])cc1C", "displacement": 26.1}, {"smiles": "O=C(Nc1ccc(-c2nc3ccccc3s2)c(O)c1)c1ccc(-c2cccc([N+](=O)[O-])c2)o1", "displacement": 6.1}, {"smiles": "Cc1oc2c(CN(CC(C)C)CC(C)C)c(O)ccc2c(=O)c1-c1nc2ccccc2s1", "displacement": 12.7}]}]}
